The AC50 is the concentration at which the activity in the assay is half-maximal.

Results filed as inconclusive are left out. Activity calls are given as the source filed them. Rule for the calls, unless noted: active = hit-call score of the fitted dose curve at least 0.9, where 1 is the maximum; inactive = score below 0.9.

The target in assay [1] is human Retinoid X Receptor beta (RXRb), RXRB (gene 6257) (UniProt P28702). As to the kind of experiment: ATG_RXRb_TRANS: Attagene TRANS-FACTORIAL HepG2 Assay for human Retinoid X Receptor beta (RXRb) (AID 2283013; active = hit-call score of the fitted dose curve at least 0.9, where 1 is the maximum). A digest of the protocol:
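Readout is reporter transcript induction after 24 h dosing. It is measured by RT-PCR of total RNA followed by fluorescent capillary electrophoresis. HepG2 liver cells carry transfected multiple reporter units driven by an exogenous RXRb-Gal4 fusion; activity is relative to DMSO.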

Assay [2] deals with human Thyroid Receptor alpha (THRa1), THRA (gene 7067) (UniProt P10827). The assay can be described thus: ATG_THRa1_TRANS: Attagene TRANS-FACTORIAL HepG2 Assay for human Thyroid Receptor alpha (THRa1) (AID 2283014; active = hit-call score of the fitted dose curve at least 0.9, where 1 is the maximum). In a few lines:
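Measured here is mRNA from a GAL4-UAS reporter in transfected HepG2 cells carrying a Gal4-fused receptor, 24 h post-dose. DMSO served as negative control and baseline.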

Read-out in assay [3]: E-selectin (Homo sapiens) (UniProt P16581)
The assay can be described thus: BSK_3C_Eselectin: BioMAP Diversity Plus: 3C Assay for Eselectin Biomarker Activity (AID 2283015).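 For outcome: cell surface E-selectin protein quantified by ELISA 24 h after dosing.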 The following applies: primary human endothelial cells (HUVEC); actives raise or lower the signal. A digest of the protocol:
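Endpoint derived by bidirectional fitting against DMSO vehicle; signal is ELISA-detected E-selectin from primary HUVEC at 24 h post-dosing, with parallel SRB staining (0.1% SRB, 560 nm) flagging cytotoxicity.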

Read-out in assay [4]: Interleukin-1 alpha (IL1a), IL1A (gene 3552)
The assay can be described thus: BSK_BE3C_IL1a: BioMAP Diversity Plus: BE3C Assay for Interleukin-1 alpha (IL1a) Biomarker Activity (AID 2283016). The following applies: primary human bronchial epithelial cells; actives raise or lower the signal. A digest of the protocol:
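IL-1a measured by ELISA after 24 h treatment of human primary bronchial epithelial cells, with gain or loss of signal fitted versus DMSO. Parallel cultures stained with SRB gauge overt cytotoxicity.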

Read-out in assay [5]: Monocyte Chemoattractant Protein-1 (MCP1), CCL2 (gene 6347)
As to the kind of experiment: BSK_3C_MCP1: BioMAP Diversity Plus: 3C Assay for Monocyte Chemoattractant Protein-1 (MCP1) Biomarker Activity (AID 2283017). The following applies: primary human endothelial cells (HUVEC); actives raise or lower the signal. In a few lines: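 Using human vascular primary endothelium, researchers measured MCP-1 by ELISA 24 h after treatment, with DMSO serving as negative control for bidirectional fitting.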

Read-out in assay [6]: Monocyte Chemoattractant Protein-1 (MCP1), CCL2 (gene 6347)
As to the kind of experiment: BSK_4H_MCP1: BioMAP Diversity Plus: 4H Assay for Monocyte Chemoattractant Protein-1 (MCP1) Biomarker Activity (AID 2283018). The following applies: primary human endothelial cells (HUVEC); actives raise or lower the signal. In a few lines:
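ELISA of MCP-1 (CCL2) 24 h after chemical dosing of HUVEC in the BioMAP 4H system. Gain or loss versus DMSO fitted; parallel SRB staining (560 nm) tracked overt cytotoxicity.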

Read-out in assay [7]: Human Leukocyte Antigen - DR isotype (HLADR), HLA-DRA (gene 3122)
The assay can be described thus: BSK_3C_HLADR: BioMAP Diversity Plus: 3C Assay for Human Leukocyte Antigen - DR isotype (HLADR) Biomarker Activity (AID 2283019). The following applies: primary human endothelial cells (HUVEC); actives raise or lower the signal. In a few lines:
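Compound added to primary HUVEC cultures, 24 h incubation, then HLA-DR determined by ELISA; endpoint derived by bidirectional fitting relative to DMSO negative control.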

Read-out in assay [8]: Interleukin-8 (IL8), CXCL8 (gene 3576)
As to the kind of experiment: BSK_3C_IL8: BioMAP Diversity Plus: 3C Assay for Interleukin-8 (IL8) Biomarker Activity (AID 2283020). The following applies: primary human endothelial cells (HUVEC); actives raise or lower the signal. In a few lines:
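IL-8 was measured by ELISA in HUVEC cultures 24 h after chemical dosing, with gain or loss of signal fitted relative to DMSO. Parallel SRB total-protein staining tracked overt cytotoxicity.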

Read-out in assay [9]: Monokine induced gamma interferon (MIG), CXCL9 (gene 4283)
As to the kind of experiment: BSK_3C_MIG: BioMAP Diversity Plus: 3C Assay for Monokine induced gamma interferon (MIG) Biomarker Activity (AID 2283021).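 For AC50: MIG protein level measured by immunoassay in the treated endothelial cultures.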 The following applies: primary human endothelial cells (HUVEC); actives raise or lower the signal. A digest of the protocol:
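ELISA measurement of MIG in human umbilical vein endothelial cells 24 h after treatment. Cytotoxicity tracked by SRB staining in parallel cultures; gain or loss of signal fitted relative to DMSO.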

For assay [10], the target named is human Vitamin D Receptor (VDR), VDR (gene 7421) (UniProt P11473). The assay can be described thus: ATG_VDR_TRANS: Attagene TRANS-FACTORIAL HepG2 Assay for human Vitamin D Receptor (VDR) (AID 2283022; active = hit-call score of the fitted dose curve at least 0.9, where 1 is the maximum). In a few lines: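 Multiplexed TRANS reporter in HepG2; 24 h treatment; reporter mRNA by RT-PCR plus capillary electrophoresis; upregulation scored relative to DMSO.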
human Vitamin D Receptor (VDR), VDR (gene 7421), sequence (P11473 whole entry, looked up): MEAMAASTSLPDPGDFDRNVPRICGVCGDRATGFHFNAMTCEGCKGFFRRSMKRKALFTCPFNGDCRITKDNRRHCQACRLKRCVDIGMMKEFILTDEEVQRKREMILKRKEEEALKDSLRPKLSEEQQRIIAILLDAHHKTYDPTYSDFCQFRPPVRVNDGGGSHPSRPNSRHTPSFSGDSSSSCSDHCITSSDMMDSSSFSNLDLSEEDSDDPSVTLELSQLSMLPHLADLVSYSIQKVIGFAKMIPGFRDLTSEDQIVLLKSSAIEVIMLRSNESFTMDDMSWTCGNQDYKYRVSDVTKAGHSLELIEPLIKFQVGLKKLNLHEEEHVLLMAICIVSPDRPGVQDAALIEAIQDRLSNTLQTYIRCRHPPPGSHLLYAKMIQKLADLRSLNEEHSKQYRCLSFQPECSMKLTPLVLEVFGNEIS

The nature of assay [11]: BSK_3C_SRB: Viability Assessment in the BioMAP Diversity Plus: 3C Assay (AID 2283023).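 Note: cells read 24 h after compound dosing; fitted both ways against DMSO so a hit may be signal rise or drop.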 The following applies: primary human endothelial cells (HUVEC). A digest of the protocol:
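Overt cytotoxicity is gauged in parallel confluent HUVEC cultures by SRB total-protein staining at the time of biomarker measurement, 24 h after dosing. Gain or loss of signal is fitted versus DMSO.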

Read-out in assay [12]: Matrix Metallopeptidase 1 (MMP1), MMP1 (gene 4312)
The assay can be described thus: BSK_BE3C_MMP1: BioMAP Diversity Plus: BE3C Assay for Matrix Metallopeptidase 1 (MMP1) Biomarker Activity (AID 2283024). The following applies: primary human bronchial epithelial cells; actives raise or lower the signal. In a few lines: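 ELISA measurement of MMP-1 after 24 h compound exposure of primary human bronchial epithelial cells. Changes in either direction fitted relative to DMSO; parallel SRB staining checked overt cytotoxicity.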

Assay [13] in a line: BSK_3C_Vis: BioMAP Diversity Plus: 3C Assay for Morphology Visualization (AID 2283025).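 For AC50: light microscopy image of cell morphology used as background control.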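 Note: fitted both ways so gain or loss versus DMSO counts.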 The following applies: primary human endothelial cells (HUVEC). In a few lines: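 Light-microscopy visualization of HUVEC cultures at 24 h post-treatment, with DMSO as baseline for bidirectional fitting.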
Read-out in assay [14]: Pselectin, SELP (gene 6403)
As to the kind of experiment: BSK_4H_Pselectin: BioMAP Diversity Plus: 4H Assay for Pselectin Biomarker Activity (AID 2283026). The following applies: primary human endothelial cells (HUVEC); actives raise or lower the signal. A digest of the protocol:
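ELISA of surface P-selectin on HUVEC, 24 h after dosing, with parallel SRB staining (0.1% after 10% TCA fixation, 560 nm) for overt cytotoxicity. Activity fitted in both directions relative to DMSO.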

The nature of assay [15]: BSK_4H_SRB: Viability Assessment in the BioMAP Diversity Plus: 4H Assay (AID 2283027).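 For AC50: curves fitted both ways versus DMSO so AC50 may be loss or gain.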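 Note: cells exposed to compound for 24 h before staining.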 The following applies: primary human endothelial cells (HUVEC). In a few lines:
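HUVEC, 24 h post-dose; 10% TCA fix, 0.1% SRB stain, A560 nm. Total protein = overt cytotoxicity, parallel to biomarker read. Bidirectional fit vs DMSO baseline.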

Assay [16] in a line: BSK_BE3C_SRB: Viability Assessment in the BioMAP Diversity Plus: BE3C Assay (AID 2283028). The following applies: primary human bronchial epithelial cells. In a few lines: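 SRB total-protein staining (0.1%, after TCA fixation) of chemically dosed human bronchial epithelial primary cells at 24 h; DMSO serves as the negative control for bidirectional curve fitting.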
Read-out in assay [17]: Thrombomodulin, THBD (gene 7056)
The assay can be described thus: BSK_3C_Thrombomodulin: BioMAP Diversity Plus: 3C Assay for Thrombomodulin Biomarker Activity (AID 2283029). The following applies: primary human endothelial cells (HUVEC); actives raise or lower the signal. In a few lines: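 ELISA measurement of thrombomodulin on HUVEC surface 24 h after chemical dosing; activity fitted in both directions relative to DMSO vehicle.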

Read-out in assay [18]: Urokinase-type plasminogen activator receptor (uPAR), PLAUR (gene 5329)
The assay can be described thus: BSK_4H_uPAR: BioMAP Diversity Plus: 4H Assay for Urokinase-type plasminogen activator receptor (uPAR) Biomarker Activity (AID 2283030). The following applies: primary human endothelial cells (HUVEC); actives raise or lower the signal. A digest of the protocol: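 Endpoint derived via bidirectional curve fitting against DMSO baseline; readout was ELISA detection of uPAR on umbilical vein endothelial cells at 24 h post-treatment, with SRB-stained parallel cultures assessing cytotoxicity.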

Read-out in assay [19]: Vascular endothelial growth factor receptor 2 (Homo sapiens) (UniProt P35968)
The assay can be described thus: BSK_4H_VEGFRII: BioMAP Diversity Plus: 4H Assay for Vascular endothelial growth factor receptor 2 (VEGFR2) Biomarker Activity (AID 2283031).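 For AC50: cell-surface VEGFR2 protein level quantified by ELISA.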 The following applies: primary human endothelial cells (HUVEC); actives raise or lower the signal. In a few lines:
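In this multiplexed HUVEC system, biomarker ELISA was performed after 24 h chemical exposure. Parallel SRB staining (TCA fixation, 560 nm) tracked cytotoxicity; DMSO served as baseline.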

Read-out in assay [20]: Human Leukocyte Antigen - DR isotype (HLADR), HLA-DRA (gene 3122)
As to the kind of experiment: BSK_BE3C_HLADR: BioMAP Diversity Plus: BE3C Assay for Human Leukocyte Antigen - DR isotype (HLADR) Biomarker Activity (AID 2283032). The following applies: primary human bronchial epithelial cells; actives raise or lower the signal. A digest of the protocol:
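Cell-surface HLA-DR ELISA readout at 24 h after dosing in the BE3C primary human lung bronchial epithelial system; gain or loss of signal against DMSO, with parallel sulforhodamine B staining of total protein for overt cytotoxicity.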

E-selectin (Homo sapiens), sequence (P16581 whole entry, looked up): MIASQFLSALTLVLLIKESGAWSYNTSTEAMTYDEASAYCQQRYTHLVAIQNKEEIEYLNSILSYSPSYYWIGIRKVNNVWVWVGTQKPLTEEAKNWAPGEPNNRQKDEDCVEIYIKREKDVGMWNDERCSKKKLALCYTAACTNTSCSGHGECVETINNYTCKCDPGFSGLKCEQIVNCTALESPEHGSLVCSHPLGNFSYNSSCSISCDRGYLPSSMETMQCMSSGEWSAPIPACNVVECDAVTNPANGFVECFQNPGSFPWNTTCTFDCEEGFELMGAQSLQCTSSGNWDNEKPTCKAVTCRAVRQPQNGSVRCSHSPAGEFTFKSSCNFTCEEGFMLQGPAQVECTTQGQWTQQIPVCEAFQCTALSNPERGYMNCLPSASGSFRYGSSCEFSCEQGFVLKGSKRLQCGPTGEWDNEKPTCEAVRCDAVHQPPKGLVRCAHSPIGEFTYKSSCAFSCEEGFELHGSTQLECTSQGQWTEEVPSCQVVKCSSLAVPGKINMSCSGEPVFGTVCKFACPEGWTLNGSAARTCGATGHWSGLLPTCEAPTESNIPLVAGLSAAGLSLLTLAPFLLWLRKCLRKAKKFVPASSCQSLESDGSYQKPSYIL
human Thyroid Receptor alpha (THRa1), THRA (gene 7067), sequence (P10827 whole entry, looked up, the tested form may be a part): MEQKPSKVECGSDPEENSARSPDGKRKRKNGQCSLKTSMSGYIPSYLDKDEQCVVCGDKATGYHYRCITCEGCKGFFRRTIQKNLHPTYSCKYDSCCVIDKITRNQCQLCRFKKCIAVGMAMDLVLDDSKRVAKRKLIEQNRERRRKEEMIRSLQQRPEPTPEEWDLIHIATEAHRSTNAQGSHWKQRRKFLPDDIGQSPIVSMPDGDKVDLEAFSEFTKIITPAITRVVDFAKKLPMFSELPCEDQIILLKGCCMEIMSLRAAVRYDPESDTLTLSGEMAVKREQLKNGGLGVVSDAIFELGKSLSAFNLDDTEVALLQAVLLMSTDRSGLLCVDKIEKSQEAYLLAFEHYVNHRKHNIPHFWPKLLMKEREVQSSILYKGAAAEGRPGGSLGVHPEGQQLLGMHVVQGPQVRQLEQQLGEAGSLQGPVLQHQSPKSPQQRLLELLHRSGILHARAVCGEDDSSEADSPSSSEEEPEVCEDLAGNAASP
human Retinoid X Receptor beta (RXRb), RXRB (gene 6257), sequence (P28702 whole entry, looked up, the tested form may be a part): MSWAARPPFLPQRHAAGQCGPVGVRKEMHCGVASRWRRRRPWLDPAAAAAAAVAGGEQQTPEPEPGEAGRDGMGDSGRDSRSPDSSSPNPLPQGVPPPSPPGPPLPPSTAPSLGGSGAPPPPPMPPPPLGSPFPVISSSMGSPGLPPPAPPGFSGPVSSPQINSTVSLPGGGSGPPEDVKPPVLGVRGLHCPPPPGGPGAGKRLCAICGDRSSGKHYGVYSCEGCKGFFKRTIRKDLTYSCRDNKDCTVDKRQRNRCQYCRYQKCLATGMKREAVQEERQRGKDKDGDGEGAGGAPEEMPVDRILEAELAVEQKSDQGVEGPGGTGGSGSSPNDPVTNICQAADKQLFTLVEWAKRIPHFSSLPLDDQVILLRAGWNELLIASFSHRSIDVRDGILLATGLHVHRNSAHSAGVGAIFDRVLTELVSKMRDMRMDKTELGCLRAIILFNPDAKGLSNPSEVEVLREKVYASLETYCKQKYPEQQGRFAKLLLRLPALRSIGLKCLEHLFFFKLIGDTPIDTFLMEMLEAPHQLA

Regarding `COP(=S)(OC)Oc1ccc(Sc2ccc(OP(=S)(OC)OC)cc2)cc1`, the outcome in assay [1], in assay [2], in [9], in [10], in assay [12] and in assay [16] was inactive. The outcome in assay [17], in assay [18] and in [19] was inactive. In addition, the half-maximal activity concentration (AC50) in [3] was 26.5 µM (active); in assay [4], 7.5 µM (active); in assay [5], 27.1 µM (active); in assay [6] it was 11.8 µM (active); in assay [7], 28.5 µM (active); in [8] it was 7.51 µM (active). Moreover, the concentration at half-maximal activity (AC50) was 20 µM (active) in assay [11]; 13.6 µM (active) in assay [13]; 14.5 µM (active) in assay [14]; 9.79 µM (active) in assay [15]; 8.14 µM (active) in assay [20].
Consider `CN(C)N=O`, for which the call in assay [1], in assay [2], in assay [3], in assay [4], in assay [5] and in assay [6] was inactive. Further, the outcome in assay [7], in [8], in [9], in assay [10], in assay [11] and in assay [12] was inactive. The result in assay [13], in assay [14], in [15], in [16], in assay [17] and in assay [18] was inactive. Moreover, the result in [19] and in [20] was inactive.
Take `CCN(CC)C(=O)Cl`: the outcome in assay [1] was inactive.
`Cl/C=C/Cl`: the outcome in [1] and in assay [2] was inactive.
Regarding `COP(=O)(OC)O/C(=C\Cl)c1cc(Cl)c(Cl)cc1Cl`, the concentration at half-maximal activity (AC50) in assay [1] was 25.7 µM (active). Further, the call in assay [2] was inactive.
Turning to `C=CCc1ccc(OC)cc1`, the result in assay [1] and in assay [2] was inactive.
As to `O=C(OC1CCCCC1)c1ccccc1C(=O)OC1CCCCC1`, the concentration at half-maximal activity (AC50) in [1] is 7.44 µM (active); in assay [3], 11.3 µM (active); in [4], 11.6 µM (active); in [5], 11.7 µM (active); in [6], 8.94 µM (active); in assay [7], 8.72 µM (active). The AC50 was 8.46 µM (active) in assay [8]; 10.9 µM (active) in assay [11]; 4.58 µM (active) in assay [12]; 5.63 µM (active) in [13]; 9.57 µM (active) in [14]; 13 µM (active) in assay [15]. Besides, the AC50 in [18] was 13 µM (active); in assay [19], 9.97 µM (active); in [20], 13 µM (active). The outcome in assay [2], in assay [9], in [10] and in [16] was inactive.
For `CC(=O)C(Cl)C(=O)N(C)C` (stereo not drawn), the molecule was classed as inactive in [1], in assay [2], in [9], in assay [10], in [11] and in assay [12]. Further, the result in assay [15], in assay [16], in assay [18] and in assay [19] was inactive. In addition, the AC50 in [3] was 20 µM (active); in [4], 20 µM (active); in [5], 20 µM (active); in assay [6], 20 µM (active); in [8] it was 11.7 µM (active); in assay [13], 37.5 µM (active). Also, the AC50 in [14] is 15.6 µM (active); in assay [20] it was 26.9 µM (active).
Turning to `Oc1c(I)cc(I)cc1I`, the molecule was classed as inactive in assay [1], in assay [10] and in assay [16]. The AC50 is 7.66 µM (active) in assay [2]; 11.3 µM (active) in [3]; 8.87 µM (active) in assay [4]; 11.9 µM (active) in [5]; 20 µM (active) in assay [6]; 9.5 µM (active) in assay [7]. Further, the AC50 in assay [8] was 11.5 µM (active); in assay [9], 34.9 µM (active); in assay [11] it was 10.3 µM (active); in assay [12], 6.77 µM (active); in assay [13] it was 13 µM (active); in [14], 12.7 µM (active). Moreover, the half-maximal activity concentration (AC50) in assay [15] is 20 µM (active); in [18], 12.7 µM (active); in [19] it was 12.5 µM (active); in [20], 3.97 µM (active).

The record behind these values is PubChem BioAssay (EPA / NIEHS).
